From PubChem BioAssay (Tox21)
“And” between values parts separate entries of the source, which are not always exact repeats. Equal values may be shown once. Inconclusive results are not listed. Where a call stands in place of a potency, no number is given. More than one record can exist for a structure, and the calls need not agree. The source made the active and inactive calls. Unless noted, calls come from the whole dose curve.

What was measured:
[1] = Nuclear factor erythroid 2-related factor 2/antioxidant responsive element (Nrf2/ARE) small molecule agonists: qHTS cell viability counter screen in human keratinocytes (AID 1919968; active = well fitted curve in the direction sought with a large enough effect in the repeat runs; an effect the other way counts as inactive or inconclusive; note: nearly all actives have a fitted effect of over 55% in size)
In short: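 Viability counter-screen: KeratinoSens reporter cells, DMSO-delivered compounds, 23 h at 37 C, CellTiter-Fluor fluorescence.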

[2] = Nuclear factor erythroid 2-related factor 2/antioxidant responsive element (Nrf2/ARE) small molecule agonists: luciferase reporter gene qHTS assay in human keratinocytes (AID 1919969); note: nearly all actives have a fitted effect of over 35% in size; note: potency is the fitted concentration of half-maximal effect
[3] = biological target: Gonadotropin-releasing hormone receptor (Homo sapiens) (UniProt P30968); test: Human gonadotropin-releasing hormone receptor (GnRHR) small molecule agonists, calcium flux assay in GnRHR-HEK293 cells (AID 1920063); note: nearly all actives have a fitted effect of over 35% in size
In short: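 Tox21-format agonist screen using human GnRHR-expressing HEK293 cells and a fluorescent calcium dye; kinetic 3-min fluorescence reading after compound addition, 15-point concentration series run in triplicate.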

[4] = biological target: KiSS-1 receptor (Homo sapiens) (UniProt Q969F8); test: Human kisspeptin (KISS1R) small molecule agonists, calcium flux assay in KISS1R-HEK293 cells (AID 1920064; active = well fitted curve in the direction sought with a large enough effect in the repeat runs; an effect the other way counts as inactive or inconclusive)
In short: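 Intracellular calcium mobilization in KISS1R-HEK293 cells was recorded by fluorescence (Ex/Em 480/540) for 3 min following compound addition to cells pre-loaded 1 h with calcium dye.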

[5] = G protein-coupled receptor (GPCR) small molecule agonists, calcium flux assay: HEK293 wild type cell line counter screen (AID 1920065)
In short: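 In this agonist-mode screen, ATP is the positive control and DMSO the vehicle. Cells grow 18 h before a 1 h dye incubation at 37 C; signal is taken at Ex/Em 480/540 over 3 min.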

[6] = p53 small molecule agonists, cell-based qHTS assay with human liver microsomes (AID 1963577)
In short: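 p53RE-bla reporter cells were pre-incubated 5 h at 37 C, then treated with compounds plus human liver microsomes (0.5 mg/mL final) and NADPH (0.5 mg/mL final) for 16 h at 37 C. Beta-lactamase activity was read by LiveBLAzer fluorescence after 2 h at room temperature.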

[7] = p53 small molecule agonists, cell-based qHTS assay with rat liver microsomes (AID 1963578)
In short: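 p53RE-bla cells were exposed to compounds together with rat liver microsomes (0.5 mg/mL final) and NADPH (0.5 mg/mL final) for 16 h at 37 C, then read by LiveBLAzer beta-lactamase fluorescence after 2 h at room temperature.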

[8] = p53 small molecule agonists, cell-based qHTS assay with human liver microsomes: qHTS cell viability counter screen (AID 1963579); note: nearly all actives have a fitted effect of over 45% in size; note: potency is the fitted concentration of half-maximal effect
In short: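 p53RE-bla cells (4,000/well) were pre-incubated 5 h at 37 C, then given compounds in DMSO plus human liver microsomes (0.5 mg/mL final) and NADPH (0.5 mg/mL final) for 16 h at 37 C. Viability was read by CellTiter-Glo luminescence.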

[9] = p53 small molecule agonists, cell-based qHTS assay with rat liver microsomes: qHTS cell viability counter screen (AID 1963580); note: nearly all actives have a fitted effect of over 45% in size
In short: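 Intracellular ATP, by CellTiter-Glo luminescence, defines viability. HCT-116 p53RE-bla cells, 4,000 per well, were compound-treated in the presence of rat liver microsomes and NADPH for 16 h at 37 C.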

[10] = p53 small molecule agonists, cell-based qHTS assay: qHTS cell viability counter screen (AID 1963581); note: nearly all actives have a fitted effect of over 45% in size
In short: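 Compounds are pinned onto HCT-116 p53RE-bla cells and left 16 h at 37 C. Following the reporter FRET read, ATP is quantified by CellTiter-Glo luminescence after 30 min at room temperature.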

[11] = p53 small molecule agonists, cell-based qHTS assay (AID 1963582; active = well fitted activation curve with a large enough effect in the signal ratio in the repeat runs, not every such curve was filed as active; the % refers to the signal ratio; note: potency is the fitted concentration of half-maximal effect)
In short: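 Agonist activity was scored from beta-lactamase FRET fluorescence in p53RE-bla cells treated 16 h at 37 C with compounds in DMSO, substrate incubation being 2 h at room temperature.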

[12] = biological target: 5-hydroxytryptamine receptor 2A (Homo sapiens) (UniProt P28223); test: 5-hydroxytryptamine receptor 2A (HTR2A) small molecule antagonists, cell-based qHTS assay (AID 1963586); note: nearly all actives have a fitted effect of over 45% in size; note: potency is the fitted concentration of half-maximal effect
In short: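 Antagonist-mode intracellular calcium assay: DOI (4 nM) added after 5 min compound pre-incubation at room temperature to dye-loaded HTR2A-CHO cells. Fluorescence followed for 3 min, sampled every second.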

[13] = biological target: 5-hydroxytryptamine receptor 2A (Homo sapiens) (UniProt P28223); test: 5-hydroxytryptamine receptor 2A (HTR2A) small molecule agonists, cell-based qHTS assay (AID 1963587); note: nearly all actives have a fitted effect of over 30% in size; note: potency is the fitted concentration of half-maximal effect
In short: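 Kinetic calcium-flux fluorescence (2 min, 1 sec intervals) after compound addition in agonist mode. HTR2A-CHO cells were cultured 18 h, then dye-loaded 1 h at 37 C.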

[14] = biological target: Muscarinic acetylcholine receptor M1 (Homo sapiens) (UniProt P11229); test: Cholinergic receptor muscarinic 1 (CHRM1) small molecule antagonists, cell-based qHTS assay (AID 1963588); note: nearly all actives have a fitted effect of over 40% in size
In short: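 CHRM1-CHO calcium-flux assay, antagonist mode. Cells were seeded 18 h, dye-loaded 1 h at 37 C and given compound for 5 min at RT, then acetylcholine was added at 50nM. FDSS fluorescence was read 3 min; 15 concentrations, three runs.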

[15] = biological target: Muscarinic acetylcholine receptor M1 (Homo sapiens) (UniProt P11229); test: Cholinergic receptor muscarinic 1 (CHRM1) small molecule agonists, cell-based qHTS assay (AID 1963589); note: nearly all actives have a fitted effect of over 35% in size
In short: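 Stable CHRM1-CHO cells (human receptor) were incubated 18 h, dye-loaded for 1 h at 37 C and exposed to test compounds for agonist activity, with calcium-dependent fluorescence followed kinetically.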

[16] = cAMP Responsive Elements (CRE) small molecule antagonists, cell-based qHTS assay (AID 1963591; active = well fitted inhibition curve with a large enough effect in the signal ratio in the repeat runs, not every such curve was filed as active; the % refers to the signal ratio)
In short: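 qHTS in CRE-bla HEK 293T cells: compound in DMSO, then 0.25 uM NKH477 (final), 3 h at 37 °C/5% CO2; beta-lactamase FRET read-out after 2 h substrate incubation.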

[17] = biological target: Beta-2 adrenergic receptor (Homo sapiens) (UniProt P07550); test: Adrenergic beta2 receptor (ADRB2) small molecule antagonists, cell-based qHTS assay (AID 1963592); note: nearly all actives have a fitted effect of over 50% in size; note: potency is the fitted concentration of half-maximal effect
In short: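 Cells (CHO, stable ADRB2 overexpression) incubated 18-20hr at 37C; compounds added from DMSO; agonist mix (1nM isoproterenol, 100uM IBMX, 25uM Ro-20-1724) added; 0.5hr RT; d2-cAMP and anti-cAMP-cryptate added; 1hr RT; 665/615 nm read.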

[18] = biological target: D(2) dopamine receptor (Homo sapiens) (UniProt P14416); test: Dopamine D2 receptor (DRD2) small molecule agonists, cell-based qHTS assay (AID 1963594); note: nearly all actives have a fitted effect of over 35% in size
In short: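 cAMP accumulation in DRD2-HEK293 cells measured by HTRF after 1 h detection; compounds added 10 min before NKH477 (200nM […]) forskolin-analogue stimulation, 30 min at room temperature, with Ro20-1724 present at 0.1 mM final.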

[19] = biological target: D(2) dopamine receptor (Homo sapiens) (UniProt P14416); test: Dopamine D2 receptor (DRD2) small molecule antagonists, cell-based qHTS assay (AID 1963595; active = well fitted inhibition curve with a large enough effect in the signal ratio in the repeat runs, with a control signal flat; the % refers to the signal ratio)
In short: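 Antagonist mode in DRD2-HEK293 cells: after compound addition with 0.1 mM Ro20-1724, cells received quinpirole (12 nM) and NKH477 (200 nM) for 30 min at room temperature; HTRF cAMP read after 1 h detection.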

[20] = cAMP Responsive Elements (CRE) small molecule agonists, cell-based qHTS assay (AID 1963590)
In short: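 FRET-based beta-lactamase readout (LiveBLAzer B/G, 2 h RT) quantified CRE activation in HEK 293T CRE-bla cells after 3 h treatment with DMSO-dissolved compounds.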

Sequence of Gonadotropin-releasing hormone receptor (Homo sapiens) (P30968 whole entry, looked up): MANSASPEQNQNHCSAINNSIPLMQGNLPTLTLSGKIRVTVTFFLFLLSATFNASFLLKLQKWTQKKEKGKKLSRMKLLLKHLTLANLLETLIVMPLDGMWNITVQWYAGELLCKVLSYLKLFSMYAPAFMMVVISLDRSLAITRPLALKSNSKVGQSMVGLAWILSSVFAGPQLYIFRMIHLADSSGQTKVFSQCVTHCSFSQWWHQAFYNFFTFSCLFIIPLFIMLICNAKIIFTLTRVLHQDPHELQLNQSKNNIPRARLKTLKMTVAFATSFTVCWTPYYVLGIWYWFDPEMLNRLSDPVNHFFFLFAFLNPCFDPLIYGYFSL
Sequence of KiSS-1 receptor (Homo sapiens) (Q969F8 whole entry, looked up): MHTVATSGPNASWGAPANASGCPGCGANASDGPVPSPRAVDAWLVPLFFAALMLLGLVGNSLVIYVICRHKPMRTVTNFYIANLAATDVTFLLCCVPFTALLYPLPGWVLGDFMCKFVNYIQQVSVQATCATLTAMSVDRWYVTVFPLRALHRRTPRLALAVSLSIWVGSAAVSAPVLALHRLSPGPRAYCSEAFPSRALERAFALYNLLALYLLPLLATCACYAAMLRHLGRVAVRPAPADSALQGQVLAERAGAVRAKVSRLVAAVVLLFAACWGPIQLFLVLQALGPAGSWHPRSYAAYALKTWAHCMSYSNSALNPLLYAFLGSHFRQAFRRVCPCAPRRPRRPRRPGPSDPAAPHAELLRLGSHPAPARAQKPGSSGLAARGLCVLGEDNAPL
Sequence of Muscarinic acetylcholine receptor M1 (Homo sapiens) (P11229 whole entry, looked up): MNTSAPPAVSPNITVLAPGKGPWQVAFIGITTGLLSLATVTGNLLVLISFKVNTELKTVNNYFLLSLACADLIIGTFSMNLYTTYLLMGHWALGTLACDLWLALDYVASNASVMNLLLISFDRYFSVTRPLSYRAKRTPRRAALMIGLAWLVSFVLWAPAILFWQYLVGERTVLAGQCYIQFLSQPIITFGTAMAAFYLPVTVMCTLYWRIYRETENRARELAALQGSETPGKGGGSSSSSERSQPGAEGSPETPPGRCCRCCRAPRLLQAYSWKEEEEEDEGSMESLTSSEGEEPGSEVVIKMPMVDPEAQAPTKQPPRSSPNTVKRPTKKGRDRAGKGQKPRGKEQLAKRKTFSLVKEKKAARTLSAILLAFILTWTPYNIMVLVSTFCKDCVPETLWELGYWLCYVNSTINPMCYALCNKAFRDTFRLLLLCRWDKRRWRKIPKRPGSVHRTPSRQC
Sequence of 5-hydroxytryptamine receptor 2A (Homo sapiens) (P28223 whole entry, looked up): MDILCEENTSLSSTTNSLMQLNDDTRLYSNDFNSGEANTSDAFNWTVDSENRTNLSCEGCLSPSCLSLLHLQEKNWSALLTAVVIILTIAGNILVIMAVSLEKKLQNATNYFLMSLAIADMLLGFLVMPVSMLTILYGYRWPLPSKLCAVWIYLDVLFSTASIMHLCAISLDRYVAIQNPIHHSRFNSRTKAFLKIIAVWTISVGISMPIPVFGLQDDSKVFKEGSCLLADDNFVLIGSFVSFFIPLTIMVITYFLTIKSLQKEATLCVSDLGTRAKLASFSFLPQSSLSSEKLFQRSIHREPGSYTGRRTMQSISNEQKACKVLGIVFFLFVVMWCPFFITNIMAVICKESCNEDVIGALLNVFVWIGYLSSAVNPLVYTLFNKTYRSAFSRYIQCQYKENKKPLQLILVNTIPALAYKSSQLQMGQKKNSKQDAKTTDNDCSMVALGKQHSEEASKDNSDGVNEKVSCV
Sequence of D(2) dopamine receptor (Homo sapiens) (P14416 whole entry, looked up): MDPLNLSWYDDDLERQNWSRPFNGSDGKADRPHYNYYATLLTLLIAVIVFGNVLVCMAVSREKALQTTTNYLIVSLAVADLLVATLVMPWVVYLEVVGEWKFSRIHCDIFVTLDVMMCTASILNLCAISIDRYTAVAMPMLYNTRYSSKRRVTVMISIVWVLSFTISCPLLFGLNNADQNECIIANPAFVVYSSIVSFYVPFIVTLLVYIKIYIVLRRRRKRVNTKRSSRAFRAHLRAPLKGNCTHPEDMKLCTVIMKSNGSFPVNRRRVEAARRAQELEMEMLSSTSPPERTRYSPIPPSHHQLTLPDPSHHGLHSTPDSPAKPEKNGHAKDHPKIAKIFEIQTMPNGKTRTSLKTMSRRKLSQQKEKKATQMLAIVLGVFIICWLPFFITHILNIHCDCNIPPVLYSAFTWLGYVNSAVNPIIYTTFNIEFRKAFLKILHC
Sequence of Beta-2 adrenergic receptor (Homo sapiens) (P07550 whole entry, looked up): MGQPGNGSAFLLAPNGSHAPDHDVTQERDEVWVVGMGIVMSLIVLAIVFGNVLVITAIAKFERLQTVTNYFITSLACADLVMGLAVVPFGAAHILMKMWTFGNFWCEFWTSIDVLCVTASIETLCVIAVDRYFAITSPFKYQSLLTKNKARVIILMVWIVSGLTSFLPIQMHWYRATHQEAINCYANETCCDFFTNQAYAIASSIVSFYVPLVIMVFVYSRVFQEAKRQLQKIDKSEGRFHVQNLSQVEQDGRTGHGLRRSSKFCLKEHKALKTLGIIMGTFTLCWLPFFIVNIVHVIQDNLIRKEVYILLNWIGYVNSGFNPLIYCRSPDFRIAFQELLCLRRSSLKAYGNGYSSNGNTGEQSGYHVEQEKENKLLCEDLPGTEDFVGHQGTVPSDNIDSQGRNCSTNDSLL

Compound | Potency [1] | Potency [2] | Potency [3] | Potency [4] | Potency [5] | Potency [6] | Potency [7] | Potency [8] | Potency [9] | Potency [10] | Potency [11] | Potency [12] | Potency [13] | Potency [14] | Potency [15] | Potency [16] | Potency [17] | Potency [18] | Potency [19] | Potency [20]
Nc1ccc2c(c1)C(=O)c1ccccc1C2=O | inactive | 756 nM (active) and 243 nM (active) | inactive | inactive | inactive | inactive | inactive | inactive and 4.08 µM (active) | inactive | inactive | inactive | inactive | inactive | inactive | inactive | inactive | inactive |  |  | 
O=c1n(CC2CO2)c(=O)n(CC2CO2)c(=O)n1CC1CO1 (stereo unspecified) | inactive | 60.8 µM (active) and 68.6 µM (active) | inactive | inactive | inactive | inactive | inactive | inactive | inactive | inactive | 18.1 µM (active) and 20.4 µM (active) | inactive | inactive | inactive | inactive |  | inactive | inactive | inactive | 
Cc1ccc2ncccc2c1 | inactive | inactive | inactive | inactive | inactive | inactive | inactive | inactive | inactive | inactive | inactive | inactive | inactive | inactive | inactive | inactive | inactive | inactive | inactive | 
CCCC(C)=O | inactive | inactive | inactive | inactive | inactive | inactive | inactive | inactive | inactive | inactive | inactive | inactive | inactive | inactive | inactive | inactive | inactive | inactive | inactive | 
CCN(CCN)c1cccc(C)c1 | inactive | inactive | inactive | inactive | inactive | inactive | inactive | inactive | inactive | inactive | inactive | 0.53 µM (active) | 393 nM (active) and 776 nM (active) | inactive | inactive | inactive | 24.6 µM (active) | inactive | inactive | inactive
c1cc(-c2ccncc2)ccn1 | inactive | inactive | inactive | inactive | inactive | inactive | inactive | inactive | inactive | inactive | inactive | inactive | inactive | inactive | inactive | inactive | inactive | inactive | inactive | 
Cc1ccc2c(c1)C(=O)OC2=O | inactive | inactive | inactive | inactive | inactive | inactive | inactive | inactive | inactive | inactive | inactive | inactive | inactive | inactive | inactive |  | inactive | inactive | inactive | inactive
